Rows were chosen to be rich in hits. Some 0.56% of all compounds tested hit in one or more screens of this group.
EPAC1 antag = qHTS for Antagonist of cAMP-regulated guanine nucleotide exchange factor 3 (EPAC1): primary screen. Rap guanine nucleotide exchange factor 3 (Homo sapiens), O95398. AID 720709, 2013. EPAC1 GEF assay, Rap1b-BODIPY-GDP exchange fluorescence. actives 0.14% (n = 360,000). Potency, µM (series often up to 115 µM), for the others: at the highest dose activity change, negative = inhibition, most hits filed as inhibitors;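 further: potency means the concentration at half of the fitted maximal effect; plate controls were vehicle for no effect and positive control for full effect; nearly all actives have a fitted effect of over 50% in size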
USP1 inh = Inhibitors of USP1/UAF1: Primary Screen. Ubiquitin carboxyl-terminal hydrolase 1 (Homo sapiens), O94782. recombinant USP1/UAF1, Ub-Rhodamine cleavage fluorescence. Potency, µM (highest dose often 57.1 µM), inactives show at the top dose activity change, negative = inhibition, usual class: inhibitors. actives 0.23% (n = 390,000); further: potency means the concentration at half of the fitted maximal effect; on the % scale 0 is the no-effect control and ±100 the full control effect; nearly all actives have a fitted effect of over 60% in size
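High-throughput fluorogenic screen: 1nM USP1/UAF1 complex, Ub-Rho substrate 150nM final, 50mM HEPES pH 7.8 with 0.5mM EDTA, 0.1 mg/ml BSA, 1mM TCEP and 0.01% Tween-20.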
EPAC2 ag = qHTS for Agonist of cAMP-regulated guanine nucleotide exchange factor 4 (EPAC2): primary screen | Rap guanine nucleotide exchange factor 4 (Homo sapiens), Q8WZA2 | EPAC2 activation, biochemical qHTS; response scale: 100% = 6.5 mM cAMP response | Potency, µM (top dose mostly 154 µM), inactives show top-dose activation, usual class: activators | actives 0.079% (n = 360,000); further: potency means the concentration at half of the fitted maximal effect; nearly all actives have a fitted effect of over 50% in size
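Compounds were added across a concentration range to EPAC2 (100 nM), RAP1B-BODIPY-GDP (250 nM) and GDP (50 uM). After 5 min at room temperature, fluorescence was recorded at 5-min intervals for 30 min.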
EPAC2 antagonist = qHTS for Antagonist of cAMP-regulated guanine nucleotide exchange factor 2 (EPAC2): primary screen; EPAC2 GEF exchange of Rap1B-BODIPY-GDP, fluorescence; Potency, µM (highest dose often 114 µM), without a hit: top-dose activity, negative = inhibition, most hits filed as inhibitors; actives 0.18% (n = 360,000); further: potency means the concentration at half of the fitted maximal effect; on the % scale 0 is the no-effect control and ±100 the full control effect; nearly all actives have a fitted effect of over 45% in size
EPAC1 ag = qHTS for Agonist of cAMP-regulated guanine nucleotide exchange factor 3 (EPAC1): primary screen; Potency, µM (doses to about 154 µM), inactives show at the top dose activation, actives largely listed as activators; AID 720707, 2013; Rap guanine nucleotide exchange factor 3 (Homo sapiens), O95398; actives 0.073% (n = 360,000); EPAC1 agonist qHTS, biochemical assay; response scale: 100% = response to 6.5 mM cAMP; further: potency means the concentration at half of the fitted maximal effect; nearly all actives have a fitted effect of over 60% in size
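EPAC1 100 nM, Rap1B–BODIPY-GDP 250 nM, unlabeled GDP 50 uM; compound titration; 5 min RT; kinetic read ex480/em540 at 5-min intervals ×30 min; data normalized to 6.5 mM cAMP agonist control.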
LDHA inh = qHTS assay for inhibitors of human lactate dehydrogenase | purified LDHA, NADH/diaphorase-resazurin fluorescence; hits give low values | activity change, % (values are at about 110 or 230 µM) | actives 0.15% (n = 480,000) | AID 1347041, 2019; in the data active means activity change below about -30%; inconclusive means mostly about -25% to -30%;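 further: plate controls were DMSO wells for no effect and wells without enzyme for full effect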
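Remaining NADH was detected by diaphorase (0.133 mg/mL) converting 37 µM resazurin to fluorescent resorufin, read at 0 and 20 minutes. The preceding 5-minute room-temperature reaction used 2 nM LDHA, 0.2 mM sodium pyruvate and 0.06 mM NADH at pH 7.4.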
An asterisk follows results filed as active; i = inactive; ? = inconclusive; . = no result given. Unless noted, the call rests on the fitted dose curve; in most records, active means well fitted curve in the direction sought with a large enough effect; inconclusive means small, poorly fitted or top-dose-only effect, or another doubt; inactive means no such curve, though single readings can be large; an effect the other way counts as inactive or inconclusive.

SMILES	EPAC1 antag	USP1 inh	EPAC2 ag	EPAC2 antagonist	EPAC1 ag	LDHA inh
COc1cc(NC(=O)c2cc(-c3ccccc3)on2)cc(OC)c1OC	2.0%	-22.2%	6.3%	-2.8%	7.8%	-9.9
O=C(Nc1c(-c2ccccc2)nc2ccccn12)c1cccc(F)c1	0.4%	-4.5%	13.4%	3.5%	8.8%	-31.1*
O=C(Nc1ccc2ncccc2c1)c1ccccc1	-10.5%	-15.7%	4.8%	13.0%	2.4%	-4.9
CCOC(=O)C1=C(C)N[C@@]2(O)c3ccccc3C(=O)[C@@]12O	-2.7%	-21.3%	4.4%	14.2%	2.7%	-0.7
O=C(Cn1nc(C(=O)O)c2ccccc2c1=O)Nc1ccc(Oc2ccccc2)cc1	.	.	.	.	.	28.3
O=C(COc1ccc2c(=O)c(-c3ccc(Cl)cc3)coc2c1)Nc1ccc(O)cc1	.	.	.	.	.	-0.1
CC(C(=O)N1CCCc2ccccc21)N1CCN(c2ccccn2)CC1 (stereo unspecified)	?	-4.5%	12.5%	1.4%	-2.8%	-38.1*
COC(=O)CC1(c2ccccc2)C(=O)c2ccccc2C1=O	-7.3%	-7.1%	12.1%	-4.5%	8.3%	-6.4
CCOC(=O)C1=C(C)N=c2sc(=Cc3cc(Cl)c(OCC(=O)O)c(Cl)c3)c(=O)n2C1c1cccc(OC)c1 (stereo unspecified)	?	.	4.0%	25.1µM*	18.5%	-8.0
O=C1NN(c2ccc(F)c(Cl)c2)C(=O)/C1=C\c1cccc(OC(=O)c2cccs2)c1	35.5µM*	?	4.8%	1.1%	-13.4%	-4.0
COc1ccc(/C=N/N=C2/NC(=O)C(CC(=O)O)S2)cc1OCc1ccc(Cl)cc1Cl (stereo unspecified)	-6.9%	-14.8%	0.0%	-4.3%	1.7%	-45.5*
O=C(O)CN1C(=O)/C(=C\c2cc(Br)ccc2OCc2ccccc2Cl)SC1=S	39.8µM*	?	10.3%	-9.5%	4.8%	-20.7
CCN(CCn1cccn1)Cc1c(C(=O)N2CCCCCCC2)nc2ccc(Cl)cn12	22.4µM*	-6.9%	3.5%	-7.0%	11.6%	-7.1
CCOC(=O)C1=C(C)N=c2s/c(=C\c3ccc(OCC(=O)O)cc3)c(=O)n2C1c1ccc(OC(C)C)cc1 (stereo unspecified)	56.2µM*	?	-29.3%	3.4%	-9.9%	-5.6
C/C(=N\NC(=O)c1c(C)nc2ccccn12)c1ccco1	17.6%	-4.8%	3.7%	6.9%	4.5%	-2.3
O=C(O)CN1C(=O)/C(=C\c2cc(Br)ccc2OCc2ccccc2F)SC1=S	?	?	0.1%	56.2µM*	5.7%	-16.5
CCOc1ccc2nc(NC(=O)c3cc(=O)c4ccccc4o3)sc2c1	.	.	.	.	.	-0.5
COc1ccc(NC(=S)Nc2ccc3nsnc3c2)cc1	?	5.62µM*	24.1%	?	12.2%	31.2
CCOc1ccccc1NC1c2ccccc2C(=O)N1Cc1ccco1 (stereo unspecified)	3.3%	-26.1%	11.7%	15.8µM*	3.9%	1.7
O=C(O)C(Cc1ccccc1)N1C(=O)/C(=C/c2cccs2)SC1=S (stereo unspecified)	-2.2%	-22.3%	-12.2%	?	-4.8%	-4.2
S=c1[nH]nc(-c2cc(-c3ccccc3)n[nH]2)n1/N=C/c1ccc(Cl)cc1	7.0%	-8.0%	-9.9%	1.1%	0.9%	0.4
N#CCC(=O)N/N=C/c1ccc(Sc2nc3ccccc3s2)o1	-6.5%	5.5%	12.2%	-7.4%	9.4%	-47.9*
CCC(C)(C)NC(=O)C1CCCN(S(=O)(=O)c2ccc3c(c2)CC(C)N3C(=O)C2CC2)C1 (stereo unspecified)	?	-13.7%	0.2%	-3.5%	3.8%	-1.1
Cc1nn(-c2ncccn2)c2c1C(c1ccc(OCCc3ccccc3)cc1)CC(=O)N2 (stereo unspecified)	.	.	.	.	.	4.2
CCCNc1c(NC(=O)Nc2ccccc2OCC)c(=O)oc2ccccc12	.	.	.	.	.	-30.0*
SMILES	EPAC1 antag	USP1 inh	EPAC2 ag	EPAC2 antagonist	EPAC1 ag	LDHA inh
O=S(=O)(c1cc(F)ccc1F)N1CCN(C23CC4CC(CC(C4)C2)C3)CC1	.	.	.	.	.	0.9
CCOCCCNC(=O)CN1CCN(Cc2ccc(Cl)cc2)C1=O	0.5%	-10.7%	-3.6%	11.3%	-6.0%	-6.0
CCOC(=O)c1ccc(NCn2c(=O)oc3ccccc32)cc1	2.9%	25.1µM*	14.2%	1.1%	19.7%	-8.7
N#Cc1cc(C(=O)c2cc(F)ccc2O)cn(-c2nccs2)c1=O	35.7%	25.1µM*	112µM*	76.2%	?	-1.3
O=C(/C=C/c1ccc(-c2ccc(Cl)cc2Cl)o1)c1ccc(Br)cc1	.	.	.	.	.	1.2
COC1=C/C(=C/c2c(N)n3nc(-c4ccc(C)cc4)sc3nc2=O)C=CC1=O	?	-19.8%	1.2%	-8.3%	12.9%	-30.1*
Cc1ccc(S(=O)(=O)N2[C@@H](c3cccc(Cl)c3)C(C(=O)O)=CC[C@H]2c2ccc(C(C)C)cc2)cc1	56.2µM*	?	-9.1%	-27.6%	-15.7%	-11.3
O=C(Nc1ccccc1Cl)c1cc(S(=O)(=O)N2CCCCC2)ccc1N1CCOCC1	-6.2%	2.5%	10.6%	-9.7%	12.7%	0.8
Cc1ccc(S(=O)(=O)Cn2nnnc2CN2CCCC3(CCCCC3)C2)cc1	7.2%	-16.9%	8.0%	0.1%	14.0%	6.1
CN1CCN(C(=O)c2c(NC(=O)c3ccco3)sc3c2CCC(C(C)(C)C)C3)CC1 (stereo unspecified)	11.8%	-7.2%	5.7%	-4.2%	2.9%	-10.4
COc1ccc(C(C)=O)cc1COc1ccc(F)cc1	-29.9%	-9.6%	13.6%	56.2µM*	14.6%	-7.3
O=C1NN(c2ccc(Cl)cc2)C(=O)/C1=C\c1ccc(-c2cccc(C(=O)O)c2)o1	?	?	0.3%	-3.4%	2.1%	1.8
CN(C)CC/C=C1/c2ccccc2Sc2c(O)cc(Cl)cc21	-0.8%	-15.6%	10.0%	35.5µM*	0.8%	11.1
O=C(O)c1ccccc1-c1ccc(/C=C/c2cc(C(F)(F)F)[nH]c(=O)n2)o1	i	28.2µM*	100µM*	443.6%	56.2µM*	0.7
O=C1C(=Cc2cn(-c3ccccc3)nc2-c2ccc(OCc3ccccc3)cc2)SC(=S)N1CCS(=O)(=O)O	?	.	-6.3%	?	-1.4%	-15.2
N#C/C(=C/c1ccc(N2CCOCC2)o1)c1nc2ccccc2[nH]1	-7.4%	25.1µM*	100µM*	46.4%	89.1µM*	13.9
CC(=O)N1N=C(c2ccccc2)OC1c1ccc([N+](=O)[O-])s1 (stereo unspecified)	-2.8%	25.1µM*	5.6%	-1.7%	19.0%	19.4
O=C(O)COCC(=O)N1CCCN(c2nccc(C(F)(F)F)n2)CC1	-18.0%	-8.7%	12.1%	9.6%	9.8%	-5.6
COc1cc(/C=C2/C(=N)N3C(SC)=NSC3=NC2=O)ccc1OC(=O)c1ccco1	-27.7%	-4.4%	3.9%	-6.6%	4.9%	-5.0

Screens: PubChem BioAssay, National Center for Advancing Translational Sciences (NCATS)
